In PubChem BioAssay AID1159580 (chemical genetic matrix, 2015):
Where “and” joins values, the source holds several entries; their conditions need not be identical. Identical values can stand only once. The whole screen tested about 5,500 compounds, of which about 2,000 (36%) were called active. Not shown: some 18% with an inconclusive outcome. No stated cut-off is given here; in the data, active means normalized growth mostly below about 0.91 (no sharp cut-off); inconclusive means no clear call, values can overlap the other calls; inactive means mostly above about 0.92. This is one part of the list.

Assay: chemical genetic growth profiling, strain panel (AID 1159580);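 further: tested at 20 µM; growth read once vehicle control cultures reached saturation at 30 °C; 1 = growth at the plate median or of vehicle wells; lower values mean less growth of the strain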
Conditions: S. cerevisiae deletion strains, growth OD

Measured: normalized growth

CC1(C)O[C@@H]2CC3C4C[C@H](F)C5=CC(=O)C=CC5(C)C4C(O)CC3(C)[C@]2(C(=O)CO)O1 (stereo partly drawn)
inactive: locus YAL013W, strain DEP1, active compounds read low 1.02 | locus YAL021C, strain ccr4, active compounds read low 1 | locus YAL026C, strain drs2, active compounds read low 0.993 | locus YAL030W, strain snc1, active compounds read low 0.992 | locus YBL061C, strain skt5, active compounds read low 0.979 | locus YBR009C, strain hhf1, active compounds read low 1.01 | locus YBR021W, strain FUR4, active compounds read low 1.02 | locus YBR023C, strain chs3, active compounds read low 0.987 | locus YBR171W, strain sec66, active compounds read low 0.985 | locus YBR229C, strain ROT2, active compounds read low 1.02 | locus YBR231C, strain swc5, active compounds read low 1 | locus YBR279W, strain paf1, active compounds read low 0.976 | locus YCL011C, strain gbp2, active compounds read low 0.982 | locus YCL016C, strain dcc1, active compounds read low 0.96 | locus YCL029C, strain bik1, active compounds read low 0.989 | locus YCL069W, strain vba3, active compounds read low 0.995 | locus YCR088W, strain abp1, active compounds read low 0.992 | locus YDL005C, strain med2, active compounds read low 0.973 | locus YDL035C, strain GPR1, active compounds read low 1.02 | locus YDL040C, strain nat1, active compounds read low 0.983 | locus YDL074C, strain BRE1, active compounds read low 1.04 | locus YDL101C, strain DUN1, active compounds read low 1.02 | locus YDL134C, strain PPH21, active compounds read low 1.02 | locus YDL185W, strain tfp1, active compounds read low 0.991 | locus YDL192W, strain arf1, active compounds read low 1.01 | locus YDR001C, strain nth1, active compounds read low 0.983 | locus YDR069C, strain doa4, active compounds read low 1 | locus YDR101C, strain arx1, active compounds read low 1 | locus YDR137W, strain rgp1, active compounds read low 1 | locus YDR159W, strain sac3, active compounds read low 0.982 | locus YDR162C, strain NBP2, active compounds read low 1.01 | locus YDR195W, strain ref2 0.997 | locus YDR297W, strain sur2, active compounds read low 1 | locus YDR318W, strain mcm21, active compounds read low 0.996 | locus YDR334W, strain swr1, active compounds read low 0.985 | locus YDR335W, strain msn5, active compounds read low 0.975 | locus YDR388W, active compounds read low 0.99 | locus YDR392W, strain spt3, active compounds read low 0.917 | locus YDR502C, strain sam2, active compounds read low 0.991 | locus YEL003W, strain gim4, active compounds read low 1.02 | locus YEL037C, strain rad23, active compounds read low 0.979 | locus YEL061C, strain CIN8 (second series), active compounds read low 0.987 | locus YEL061C, strain CIN8, active compounds read low 1.01 | locus YER015W, strain faa2, active compounds read low 0.996 | locus YER016W, strain bim1, active compounds read low 0.971 | locus YER110C, active compounds read low 0.988 | locus YER111C, strain swi4, active compounds read low 0.975 | locus YER155C, strain BEM2 (second series), active compounds read low 1.01 | locus YER155C, strain BEM2, active compounds read low 1.01 | locus YER167W, strain BCK2, active compounds read low 1.01 | locus YFR010W, strain ubp6, active compounds read low 1.01 | locus YGL078C, strain dbp3, active compounds read low 0.979 | locus YGL086W, strain mad1, active compounds read low 1.01 | locus YGL167C, strain pmr1, active compounds read low 0.996 | locus YGL173C, strain kem1, active compounds read low 1 | locus YGL227W, strain vid30, active compounds read low 0.988 | locus YGL240W, strain doc1, active compounds read low 1.02 | locus YGL248W, strain PDE1, active compounds read low 1.03 | locus YGL253W, strain hxk2, active compounds read low 0.959 | locus YGR135W, strain pre9, active compounds read low 0.98 | locus YGR252W, strain gcn5, active compounds read low 0.984 | locus YHR013C, strain ard1, active compounds read low 0.957 | locus YHR027C, strain rpn1, active compounds read low 0.99 | locus YHR030C, strain SLT2, active compounds read low 1.01 and 1.02 | locus YHR079C, strain IRE1 (second series), active compounds read low 0.99 | locus YHR079C, strain IRE1, active compounds read low 1.02 | locus YHR094C, strain hxt1, active compounds read low 0.98 | locus YHR129C, strain ARP1, active compounds read low 1.02 | locus YHR142W, strain chs7, active compounds read low 0.941 | locus YHR200W, strain rpn10, active compounds read low 0.998 | locus YIL066C, strain RNR3, active compounds read low 1.02 | locus YIL073C, strain SPO22, active compounds read low 0.999 | locus YIL125W, strain kgd1, active compounds read low 0.99 | locus YIR030C, strain dcg1, active compounds read low 0.998 | locus YJL092W, strain hpr5, active compounds read low 1 | locus YJL095W, strain BCK1 (second series), active compounds read low 0.978 | locus YJL095W, strain BCK1, active compounds read low 1.04 and 1.03 | locus YJL115W, strain asf1, active compounds read low 0.974 | locus YJL129C, strain trk1, active compounds read low 0.953 | locus YJL134W, strain LCB3, active compounds read low 1.01 | locus YJL154C, strain vps35, active compounds read low 0.976 | locus YJL164C, strain tpk1, active compounds read low 0.972 | locus YJL166W, strain qcr8, active compounds read low 1.02 | locus YJL168C, strain set2, active compounds read low 0.993 | locus YJL187C, strain SWE1 (second series), active compounds read low 1.02 | locus YJR043C, strain POL32, active compounds read low 1.02 | locus YJR066W, strain TOR1, active compounds read low 0.954 | locus YJR075W, strain HOC1, active compounds read low 1.03
